Data from PubChem BioAssay (Tox21).
Inconclusive results are not listed. Unmarked numbers belong to inactive results. Active and inactive are the calls of the source. Calls follow the shape of the full dose curve.

Target: Thyrotropin receptor (Homo sapiens) (UniProt P16473)
Experiment: qHTS assay to identify small molecule antagonists of the thyroid stimulating hormone receptor (TSHR) signaling pathway (AID 1259385); also: nearly all actives have a fitted effect of over 20% in size
Conditions: TSHR-HEK293 cAMP HTRF, TSH-stimulated antagonist mode; series mostly up to 92.4 µM; activity change, negative = inhibition: at the top concentration
Source text: U.S. Tox21 Program National Center for Advancing Translational Sciences [NCATS] NIH Chemical Genomics Center [NCGC] U.S. Environmental Protection Agency [EPA] National Institutes of Environmental Health Sciences [NIEHS] National Toxicology Program [NTP] U.S. Food and Drug Administration [FDA] Tox21 Assay Overview: TSHR is the receptor for thyrotropin (thyroid stimulating hormone or TSH), a member of the glycoprotein hormone family. TSH is released by the anterior pituitary gland and is the main regulator of thyroid gland growth and development. Upon binding circulating thyrotropin, a G-protein signal cascade activates adenylyl cyclase and […] cAMP concentration is increased. cAMP is a key second messenger involved extensively in cellular signal transduction pathways associated with the majority of G-protein coupled receptors (GPCRs). The activation of these GPCRs by neurotransmitters, lipids, nucleotides, peptides and hormones results in the activation or the inhibition of plasma membrane-bound adenylate cyclase through heterotrimeric G-proteins. A cell-based TSHR assay can be used to screen chemical compounds that modulate TSHR either in agonist or antagonist mode.
Tox21 Assay Protocol Summary: TSHR-Hek293 cells were dispensed at 800 cells/4uL/well in 1536-well white plates using a Multidrop dispenser. After the assay plates were incubated at a 37C/5% CO2 incubator for 18 hrs, 23 nL of compounds dissolved in DMSO, positive controls or DMSO only was transferred to the assay plate by a pin tool, followed by 1 ul medium containing Ro20-1724. For the antagonist mode screening, 1 uL of TSH was added on the top of the cell/compound mixtures to achieve a final agonist concentration of 1.5 ng/mL. After 30 min of incubation at room temperature, 2.5 ul/well of cAMP-d2 and 2.5 ul/well of anti-cAMP-cryptate were added respectively into the assay plates using a Flying Reagent Dispenser. The plates were incubated at room temperature for 1 hr. The fluorescence intensity in the plates was measured using an Envision plate reader. Each test compound was measured at 15 concentrations and in triplicates.
% is scaled to controls: 0 for no effect and ±100 for the full control effect; potency is read from the fitted curve at half-maximal effect.

Chain of Thyrotropin receptor (Homo sapiens) (P16473 whole entry, looked up): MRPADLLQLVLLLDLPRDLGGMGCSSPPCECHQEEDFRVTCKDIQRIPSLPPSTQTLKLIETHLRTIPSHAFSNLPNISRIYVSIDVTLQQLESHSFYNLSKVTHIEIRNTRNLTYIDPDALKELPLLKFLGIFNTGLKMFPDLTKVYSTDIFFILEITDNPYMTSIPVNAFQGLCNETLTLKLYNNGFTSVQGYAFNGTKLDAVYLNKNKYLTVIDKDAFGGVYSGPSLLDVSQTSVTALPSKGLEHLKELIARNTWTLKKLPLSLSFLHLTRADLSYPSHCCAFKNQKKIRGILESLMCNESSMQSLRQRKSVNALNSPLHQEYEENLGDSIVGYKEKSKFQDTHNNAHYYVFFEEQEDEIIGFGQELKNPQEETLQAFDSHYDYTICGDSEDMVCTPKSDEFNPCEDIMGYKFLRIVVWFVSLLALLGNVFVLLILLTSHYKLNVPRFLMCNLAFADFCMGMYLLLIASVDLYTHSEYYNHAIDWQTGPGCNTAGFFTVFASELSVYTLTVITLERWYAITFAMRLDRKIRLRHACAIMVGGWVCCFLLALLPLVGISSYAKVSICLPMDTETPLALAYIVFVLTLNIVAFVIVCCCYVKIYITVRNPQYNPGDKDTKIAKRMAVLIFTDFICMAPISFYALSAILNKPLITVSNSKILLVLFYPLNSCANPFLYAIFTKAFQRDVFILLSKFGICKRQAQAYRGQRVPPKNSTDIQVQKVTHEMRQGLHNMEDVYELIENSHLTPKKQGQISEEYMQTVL

Compared with CCC(C)N(C)C(=O)c1cc2ccccc2c(-c2ccccc2Cl)n1 (stereo not given), O=C1Nc2cc(Cl)ccc2Oc2ccccc21 is lower in “activity change, negative = inhibition” value: 2.87% [at 42.5 µM] for the first, 1.6% [at 42.5 µM] for the second.

Compared with CN1CCN(C2=Nc3ccccc3Sc3ccc(Cl)cc32)CC1, CN1CCC(OC(c2ccccc2)c2ccccc2)CC1 is lower in “activity change, negative = inhibition” value: -1.36% [at 42.5 µM] for the first, -6.19% [at 42.5 µM] for the second.

First: O=C(O)COC(=O)Cc1ccccc1Nc1c(Cl)cccc1Cl
Second: Nc1ccc(C(=O)Nc2ccccc2N)cc1
The “activity change, negative = inhibition” value of the first is lower: -0.381% [at 42.5 µM] for the first, 2.04% [at 42.5 µM] for the second.

Compared with CCOC(=O)C1=C(C)NC(C)=C(C(=O)OC)C1c1cccc([N+](=O)[O-])c1 (stereo not given), CCN1CCC[C@H]1CNC(=O)c1c(OC)ccc(Br)c1OC is higher in “activity change, negative = inhibition” value: -4.68% [at 42.5 µM] for the first, -0.212% [at 42.5 µM] for the second.

Compared with CC(C)(C)c1cc(CCC(=O)OCC(COC(=O)CCc2cc(C(C)(C)C)c(O)c(C(C)(C)C)c2)(COC(=O)CCc2cc(C(C)(C)C)c(O)c(C(C)(C)C)c2)COC(=O)CCc2cc(C(C)(C)C)c(O)c(C(C)(C)C)c2)cc(C(C)(C)C)c1O, C=Cc1c(C)c2cc3[nH]c(cc4nc(cc5nc(cc1[nH]2)C(C)=C5CCC(=O)O)C(CCC(=O)O)=C4C)c(C)c3C=C is lower in “activity change, negative = inhibition” value: -0.0248% [at 42.5 µM] for the first, -3.07% [at 42.5 µM] for the second.

Going from C=CC[N+]1([C@H]2C[C@H]3[C@@H]4CC[C@H]5C[C@H](OC(C)=O)[C@@H](N6CCCCC6)C[C@]5(C)[C@H]4CC[C@]3(C)[C@H]2OC(=O)CC)CCCCC1 to CN(C(=O)CCCOc1ccc2[nH]c(=O)ccc2c1)C1CCCCC1, the “activity change, negative = inhibition” value rises from -5.37% [at 42.5 µM] to 1.64% [at 42.5 µM].

Compared with CCCCOc1ccc(CC(=O)NO)cc1, CCOc1nc2cccc(C(=O)O)c2n1Cc1ccc(-c2ccccc2-c2nn[nH]n2)cc1 is lower in “activity change, negative = inhibition” value: 6.71% [at 42.5 µM] for the first, -0.882% [at 42.5 µM] for the second.

Compared with O=C(O)/C=C/c1cnc[nH]1, CC(=O)OC/C=C/c1ccccc1 is higher in “activity change, negative = inhibition” value: 0.695% for the first, 0.713% for the second.

Going from CC(C)(C)C1CCCCC1O (stereo not given) to CC(O)C1CCCCC1 (stereo not given), the “activity change, negative = inhibition” value falls from 0.576% to -2.73%.

Going from CC(C)(C)c1ccc(S)cc1 to COC(Cc1ccccc1)OC, the “activity change, negative = inhibition” value falls from 1.81% to 0.625%.

First: Cc1occc1S
Second: CCCCCOC(=O)c1ccc(O)cc1
The “activity change, negative = inhibition” value of the first is higher: 0.12% for the first, -1.29% for the second.

Going from N[C@H]1C(O)O[C@H](CO)[C@H](O)[C@@H]1O (stereo not given in full) to C[C@H](CCC(=O)O)[C@H]1CC[C@H]2[C@@H]3[C@H](O)C[C@@H]4C[C@H](O)CC[C@]4(C)[C@H]3CC[C@]12C, the “activity change, negative = inhibition” value falls from 0.0129% to -2.6%.

First: CCOC(=S)SSC(=S)OCC
Second: CCCCCCOC(=O)CCC
The “activity change, negative = inhibition” value of the first is higher: 1.57% for the first, -2.89% for the second.

First: OCCC1CCCCN1 (stereo not given)
Second: O=C(O)C1CCC(C(=O)O)CC1 (stereo not given)
The “activity change, negative = inhibition” value of the first is higher: 2.12% for the first, 0.164% for the second.

First: CC1(C)[C@H]2CC[C@]1(C)[C@H](O)C2
Second: CCCC[C@H]1CN(CC2CCOCC2)C(=O)OC12CCN(C1(C)CCN(C(=O)c3c(C)ncnc3C)CC1)CC2
The “activity change, negative = inhibition” value of the first is higher: 1.66% for the first, -1.39% for the second.

Going from CCCCC(CC)COCCCN (stereo not given) to CCCCCCCCN(C)C, the “activity change, negative = inhibition” value falls from 0.371% to -0.101%.

First: CCCCCCCCCCCCC(=O)O
Second: COCCCCCCCCOCCC[Si](C)(O[Si](C)(C)C)O[Si](C)(C)C
The “activity change, negative = inhibition” value of the first is higher: 0.666% for the first, -8.93% for the second.

Going from CC(=O)OCCc1ccccc1 to NCc1ccccc1, the “activity change, negative = inhibition” value rises from -0.935% to -0.0825%.

Compared with O=c1c2ccccc2nnn1CCl, c1ccc(CNCc2ccccc2)cc1 is higher in “activity change, negative = inhibition” value: -0.624% for the first, 0.559% for the second.

CC(C)CCCC(C)CCO (stereo not given) was tested, and the “activity change, negative = inhibition” value was 2.16%.

In the case of Cn1c(N)nc2nc[nH]c2c1=O, the Potency is reported as 48 µM (active).
